Screening data from PubChem BioAssay.
Rows were chosen to be rich in hits. Some 5.9% of all compounds tested hit in one or more screens of this group.
ABHD5 PLIN5 PPI: inhibitors of human ABHD5-perilipin-5 interaction. Q00G26+Q8WTS1. Split G. princeps luciferase complementation, luminescence, 4 h. inhibition, % at 4 µM. 0.78% of 360,000 active. AID 602281;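 active means inhibition above the mean inhibition across every tested compound plus 3 SD, cut at about 22% in these data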;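 further: 0% = DMSO only wells and the 100% control is not disclosed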
rCAG binder: r(CAG) repeat RNA binding | TO-PRO-1 dye displacement fluorescence | inhibition, % at 3 µM | 1.3% of 370,000 active;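 active means inhibition above the plate cutoff, the mean of all test compounds on that plate plus 3 SD, cut at about 35% in these data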;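 further: 0% = DMSO alone and 100% = 100 µM mitoxantrone as full dye displacement; higher means more dye released from RNA so lower well fluorescence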
PRMT1 FP inh: PRMT1 (human) inhibition, primary screen; recombinant PRMT1, activity-based probe fluorescence polarization; 1.3% of 370,000 active; inhibition, % at 2.79 µM; Q99873;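 active means inhibition above about 21% made by adding two undisclosed values, limit read from the data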
Rtt109 Vps75: inhibitors of Candida albicans Rtt109/Vps75 histone acetyltransferase. purified Rtt109/Vps75, ThioGlo CoA-SH fluorescence, 4 h. inhibition, % at 34.9 µM. 0.16% of 330,000 active. AID 540336;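 active means inhibition of at least 50% in every replicate; inconclusive means best replicate reaches 50% inhibition but some replicates fall short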
Target sequence (Q5AAJ8 whole entry, looked up): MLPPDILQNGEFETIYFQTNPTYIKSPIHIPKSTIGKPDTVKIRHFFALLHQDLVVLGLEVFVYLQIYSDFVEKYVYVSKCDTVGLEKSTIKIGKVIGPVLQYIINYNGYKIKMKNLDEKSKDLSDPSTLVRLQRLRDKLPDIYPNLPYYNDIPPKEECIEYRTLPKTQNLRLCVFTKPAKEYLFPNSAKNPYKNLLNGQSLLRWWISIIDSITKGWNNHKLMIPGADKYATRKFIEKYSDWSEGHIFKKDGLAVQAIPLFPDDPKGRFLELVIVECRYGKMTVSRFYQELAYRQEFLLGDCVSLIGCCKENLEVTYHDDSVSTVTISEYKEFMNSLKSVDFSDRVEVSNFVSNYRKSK
ALR H2O2 inh: inhibitors of human sulfhydryl oxidase ALR; P55789; purified ALR, DTT oxidation, H2O2 HRP-luminol luminescence; inhibition, % (concentration not given with the values); 3.8% of 290,000 active; AID 485317;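 active means mean replicate inhibition above about 79%, with every replicate also reaching it, limit read from the data; inconclusive means only one of the two criteria met; inactive means mean below limit and not every replicate reaching it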
LANA-H2B inh: blocks KSHV LANA binding to histone H2A/H2B; Q9QR71; cell-free LANA-H2A/H2B peptide, fluorescence polarization; inhibition, % (test concentration not listed); 0.6% of 320,000 active; in the data active means inhibition mostly above about 10%, no sharp cut-off; inactive means mostly below about 6.7%
PRMT1 confirm: confirmation of human PRMT1 inhibitors; recombinant His-PRMT1, activity-based probe fluorescence polarization; inhibition, % at 2.79 µM; 42% of 3,300 active; shares compounds with PRMT1 FP inh; AID 687036;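 active means mean inhibition across replicates above the hit cutoff derived for the earlier primary screen, cut at about 22% in these data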
An asterisk follows results filed as active; u = inconclusive; x = no result shown.

SMILES | ABHD5 PLIN5 PPI | rCAG binder | PRMT1 FP inh | Rtt109 Vps75 | ALR H2O2 inh | LANA-H2B inh | PRMT1 confirm
O=C(Nc1ccc(C(=O)O)cc1)/C(=C\c1ccco1)NC(=O)c1ccco1 | 10 | 3 | 47* | 3 | 40 | 11 | 8
CCC[C@H]1[C@@H](OC(=O)NCCc2ccccc2)CC[C@@]23CCCN2C(=O)CCC[C@@H]13 | x | x | 1 | x | x | x | x
CCOC(=O)C(C(C)=O)c1c(Br)c(O)c(O)c2c(C(=O)c3ccc(C)cc3)coc12 (stereo not drawn) | 16 | 19 | 40* | -3 | -7 | -3 | 18
Cc1ccc(SC2=C(N(C)C)C(=O)c3ccccc3C2=O)cc1 | -8 | 6 | 52* | 18 | x | x | 49*
Cc1cc(C)nc(SCC(=O)c2cc3ccccc3oc2=O)n1 | -3 | 6 | 25* | -6 | 93* | 5 | 8
COc1ccc(CNC(=O)[C@@H](Cc2ccccc2)NC(=O)[C@H]2O[C@@H](n3cnc4c(=O)[nH]c(N)nc43)[C@H](O)[C@@H]2O)cc1 | x | 7 | -5 | x | x | x | x
COc1ccc(C2=Nn3c(nnc3-c3ccccc3Cl)SC2)cc1OCC1CC1 | -9 | -1 | 3 | 0 | -4 | -1 | x
Cc1ccc(NC(=O)Cn2c(O)c(N=NS(=O)(=O)c3ccc(C)cc3)c3ccccc32)cc1 | -6 | 12 | 29* | 5 | 1 | -2 | 23*
CS(=O)(=O)N1CCN(c2ccc([N+](=O)[O-])c(SCc3ccco3)c2)CC1 | 6 | 14 | 33* | 12 | -4 | 1 | 2
CCc1cc2c(=O)n(Cc3ccco3)c(SCC(=O)N3CCCc4ccccc43)nc2s1 | 12 | 8 | 46* | 0 | x | 1 | 10
O=C(COc1ccccc1)Nc1nc(-c2ccncc2)cs1 | 5 | 6 | 35* | 14 | -13 | -2 | 34*
COc1ccc(/C=C2\CCc3c2nc2ccccc2c3C(=O)O)cc1OC | 0 | 19 | 79* | -420 | -10 | 2 | 12
O=C(NCCc1c[nH]c2ccccc12)OCc1cn(Cc2c(F)cccc2F)nn1 | x | 2 | -7 | x | x | x | x
CC1=C(C(=O)Nc2ccccc2)C(c2ccc(O)cc2)N2C(=O)CSC2=N1 (stereo not drawn) | -14 | 29 | 26* | 0 | x | -5 | 29*
O=C(NCc1ccccc1Cl)C1CCN(S(=O)(=O)c2ccc(F)cc2)CC1 | -8 | -2 | -3 | 8 | -18 | 1 | x
Cc1ccccc1C(=O)Nc1nnc(-c2ccc(F)cc2)o1 | 8 | 4 | -1 | 1 | x | -3 | x
Cn1c(=O)cc(OCCCC(=O)Nc2cc(-c3ccncc3)ccn2)c2ccccc21 | x | x | -3 | x | x | x | x
CCOc1cccc(C2C(C(=O)c3ccc(C)o3)=C(O)C(=O)N2c2nccs2)c1 (stereo not drawn) | -7 | -3 | 65* | 9 | 12 | 15* | 38*
COc1ccccc1Cc1c(-c2ccco2)nc2cc(C)c(Br)c(C)n12 | 58* | 31 | 32* | x | x | x | 25*
COc1ccc(N2CCN(c3ccc(S(=O)(=O)N(C(C)C)C(C)C)cn3)CC2)cc1 | 6 | 3 | -5 | 10 | -2 | -2 | x
CC1(Cc2cccc(C#N)c2)C(=O)Nc2c(Cl)cccc21 (stereo not drawn) | -4 | -1 | 1 | x | x | x | x
CC/C(=C/c1sc2ccc(C)cc2[n+]1CCO)SC | -6 | -5 | 52* | x | x | -1 | 17
Cc1ccc(C)c(S(=O)(=O)C(C#N)c2nc3ccccc3nc2N2CCCC2)c1 (stereo not drawn) | 3 | 0 | -1 | 1 | -14 | -7 | x
O=C1C=C(NNC(=O)c2cccnc2)CC(c2ccco2)C1 (stereo not drawn) | 3 | -9 | 42* | -15 | x | 0 | 2
O=C(NN1C(=O)C2C3C=CC(O3)C2C1=O)c1cccc(Br)c1 (stereo not drawn) | 1 | 2 | 40* | -2 | -9 | 3 | 8
O=C(c1ccc(CS(=O)c2cccc(Cl)c2)o1)N1CCCCCC1 (stereo not drawn) | -10 | -3 | 2 | -2 | 21 | 0 | x
CCCCc1ccc2nc(NC(=O)c3ccco3)sc2c1 | x | x | -3 | x | x | x | x
COC(=O)c1ccc(N2C(=O)CC(SCC(=O)Nc3ccc(OC)cc3)C2=O)cc1 (stereo not drawn) | -2 | 4 | 53* | 94* | x | 2 | 49*
